An excerpt weighted towards active compounds, which were near 4.2% of everything screened.
NALP3 yeast inh: blocks the NALP3 inflammasome reconstituted in yeast. Yeast reconstituted NLRP3/ASC/caspase-1, beta-gal luminescence, 24 h. 330,000 compounds, 0.39% hits. inhibition, % at 10 µM;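 active means inhibition of 50% or more; inactive means inhibition below 50%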
V-ATPase pHluor: alters yeast V-ATPase proton transport; AID 504577; S. cerevisiae, pHLuorin cytosolic pH fluorescence; 350,000 compounds, 0.37% hits; response, % at 10 µM; in the data active means response mostly above about 7.3%, no sharp cut-off; inactive means mostly below about 5.4%; further: actives read high
TIM10 inh: inhibits growth of TIM10 yeast strain; 330,000 compounds, 1.4% hits; S. cerevisiae TIM10 strain growth, BacTiter-Glo luminescence, 24 h; inhibition, % at 10 µM;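 active means inhibition of 40% or more at the single tested concentration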;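 further: wild-type TIM10 isogenic control strain grown at permissive 25 °C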
NALP1 inh: blocks the NALP1 inflammasome reconstituted in yeast; S. cerevisiae NALP1/ASC/caspase-1 growth, X-gal OD620, 72 h; inhibition, % at 10 µM; 280,000 compounds, 0.61% hits; AID 2071; in the data active means inhibition mostly above about 24%, no sharp cut-off; inactive means mostly below about 32%
tim10-1 inh: tim10-1 yeast growth inhibition; S. cerevisiae tim10-1 ts strain growth, BacTiter-Glo, 24 h; inhibition, % at 20 µM; 330,000 compounds, 2.2% hits;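 active means inhibition of at least 40%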;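 further: mutant grown at 25 °C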
tim23-1 inh: inhibits growth of tim23-1 mutant yeast | S. cerevisiae tim23-1 growth, BacTiter-Glo luminescence, 24 h | 330,000 compounds, 1.3% hits | inhibition, % at 20 µM;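 active means growth inhibition of the mutant yeast at or above 50%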;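 further: temperature-sensitive mutant grown at 25 °C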
tim10-1 confirm: tim10-1 yeast growth inhibition, confirmed; shares compounds with tim10-1 inh; S. cerevisiae tim10-1 ts strain growth, BacTiter-Glo, 24 h; inhibition, % at 20 µM; 7,400 compounds, 56% hits; AID 463213;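 active means inhibition of yeast growth at or above a set limit in either of two repeat tests at 20 µM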;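 further: tim10-1 mutant grown at permissive 25 °C to find synthetic lethal compounds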
A number is an active result.

How did CCn1c(SCc2cccc(C)c2)nnc1-c1ccccc1 do in these assays?
NALP3 yeast inh: inactive; V-ATPase pHluor: inactive; TIM10 inh: inactive; NALP1 inh: inactive; tim10-1 inh: 47.4; tim23-1 inh: inactive; tim10-1 confirm: inactive

What do the screens show for `CCC(C)(C)C1CCc2[nH]nc(C(=O)NN)c2C1` (stereo unspecified)?
NALP3 yeast inh: inactive; V-ATPase pHluor: inactive; TIM10 inh: inactive; NALP1 inh: inactive; tim10-1 inh: inactive; tim23-1 inh: inactive

What do the screens show for `CCN1CCN(c2cc(C)c3cc(NC(=S)N4CCN(c5ccc(F)cc5)CC4)ccc3n2)CC1`?
NALP3 yeast inh: inactive; V-ATPase pHluor: inactive; TIM10 inh: inactive; NALP1 inh: inactive; tim10-1 inh: inactive; tim23-1 inh: inactive

What do the screens show for `Cc1ccc(Cn2nnc3c(=O)n(CC(=O)NCc4ccco4)cnc32)cc1`?
NALP3 yeast inh: inactive; V-ATPase pHluor: inactive; TIM10 inh: inactive; NALP1 inh: inactive; tim10-1 inh: inactive; tim23-1 inh: inactive

What do the screens show for `O=C(C1CCCCC1)N1CCN(S(=O)(=O)c2ccc(Cl)cc2)CC1`?
NALP3 yeast inh: inactive; V-ATPase pHluor: inactive; TIM10 inh: inactive; NALP1 inh: inactive; tim10-1 inh: inactive; tim23-1 inh: inactive

Results for Cc1nonc1C(=O)N/N=C/c1ccc(O)cc1O ?
NALP3 yeast inh: inactive; V-ATPase pHluor: inactive; TIM10 inh: inactive; NALP1 inh: inactive; tim10-1 inh: 46; tim23-1 inh: inactive; tim10-1 confirm: inactive

What do the screens show for `CCOC(=O)C1=C(CSc2nc(-c3ccncc3)ccc2C#N)OC(N)=C(C#N)C1c1ccc(OC)cc1` (stereo unspecified)?
NALP3 yeast inh: inactive; V-ATPase pHluor: inactive; TIM10 inh: inactive; NALP1 inh: inactive; tim10-1 inh: 44.8; tim23-1 inh: inactive; tim10-1 confirm: inactive

Results for COc1ccc(-c2cc(=O)oc3c(C)c(OC(C)C(=O)Nc4ccc(CN5CCOCC5)cc4)ccc23)cc1 (stereo unspecified) ?
NALP3 yeast inh: inactive; V-ATPase pHluor: inactive; TIM10 inh: inactive; NALP1 inh: inactive; tim10-1 inh: 42.6; tim23-1 inh: inactive; tim10-1 confirm: inactive

What do the screens show for `N#CC1=C(SCC(=O)c2ccc(Cl)cc2)NC2=C(C(=O)CCC2)C1c1ccco1` (stereo unspecified)?
NALP3 yeast inh: inactive; V-ATPase pHluor: inactive; TIM10 inh: inactive; NALP1 inh: inactive; tim10-1 inh: 46.0; tim23-1 inh: inactive; tim10-1 confirm: inactive

How did O=C(c1ccc(COc2ccccc2Br)cc1)N1CCCCCC1 do in these assays?
NALP3 yeast inh: inactive; V-ATPase pHluor: inactive; TIM10 inh: inactive; NALP1 inh: inactive; tim10-1 inh: 41; tim23-1 inh: inactive; tim10-1 confirm: inactive

How did COc1ccc(Cl)cc1CNC[C@H]1O[C@@H](n2ccc(N)nc2=O)[C@H](O)[C@@H]1O do in these assays?
V-ATPase pHluor: inactive

Results for Cc1ccc(C(=O)N2CCN(c3ccc(NC(=O)c4ccc(Br)o4)cc3)CC2)cc1 ?
NALP3 yeast inh: inactive; V-ATPase pHluor: inactive; TIM10 inh: inactive; NALP1 inh: inactive; tim10-1 inh: 52; tim23-1 inh: inactive; tim10-1 confirm: 31

What do the screens show for `CC(Oc1ccc(Cl)cc1Cl)C(=O)Nc1ccc(N2CCN(C)CC2)cc1` (stereo unspecified)?
NALP3 yeast inh: inactive; V-ATPase pHluor: inactive; TIM10 inh: inactive; NALP1 inh: inactive; tim10-1 inh: inactive; tim23-1 inh: inactive

What do the screens show for `Cc1sc2nc(CN3CCOCC3)nc(Oc3ccc(NC(=O)c4ccco4)cc3)c2c1C`?
NALP3 yeast inh: inactive; V-ATPase pHluor: inactive; TIM10 inh: inactive; NALP1 inh: inactive; tim10-1 inh: 48; tim23-1 inh: inactive; tim10-1 confirm: inactive

What do the screens show for `Cc1cccc(NS(=O)(=O)c2ccc3c(c2)NC(=O)CC(=O)N3)c1`?
NALP3 yeast inh: inactive; V-ATPase pHluor: inactive; TIM10 inh: inactive; NALP1 inh: inactive; tim10-1 inh: inactive; tim23-1 inh: inactive

Results for Nc1cccnc1Sc1ccc(Cl)cc1 ?
NALP3 yeast inh: inactive; V-ATPase pHluor: inactive; TIM10 inh: inactive; NALP1 inh: inactive; tim10-1 inh: inactive; tim23-1 inh: inactive

How did CC(C)(C)n1ncc2c(=O)n(CC(=O)N3CCCC3)cnc21 do in these assays?
NALP3 yeast inh: inactive; V-ATPase pHluor: inactive; TIM10 inh: inactive; NALP1 inh: inactive; tim10-1 inh: inactive; tim23-1 inh: inactive

What do the screens show for `O=C(CCl)Nc1cccc(S(=O)(=O)N2CCCCCC2)c1`?
NALP3 yeast inh: inactive; V-ATPase pHluor: inactive; TIM10 inh: inactive; NALP1 inh: inactive; tim10-1 inh: 40.7; tim23-1 inh: inactive; tim10-1 confirm: 33.6

Results for COC(=O)c1[nH]c2cc(OC)ccc2c1NC(=O)CCN1CCCCC1 ?
NALP3 yeast inh: inactive; V-ATPase pHluor: inactive; TIM10 inh: inactive; NALP1 inh: inactive; tim10-1 inh: inactive; tim23-1 inh: inactive

What do the screens show for `CCC(O)(c1ccc(OC)cc1)C(CN1CCOCC1)c1ccccc1` (stereo unspecified)?
NALP3 yeast inh: inactive; V-ATPase pHluor: inactive; TIM10 inh: inactive; NALP1 inh: inactive; tim10-1 inh: inactive; tim23-1 inh: inactive

How did O=C(O)CN1C(=O)/C(=C\C(Br)=C\c2ccccc2)SC1=S do in these assays?
NALP3 yeast inh: inactive; V-ATPase pHluor: inactive; TIM10 inh: inactive; NALP1 inh: inactive; tim10-1 inh: 43; tim23-1 inh: inactive; tim10-1 confirm: 35

What do the screens show for `CCOC(=O)C1=C(C)N=C2c3ccccc3C(=O)C2C1c1ccc(Cl)cc1` (stereo unspecified)?
NALP3 yeast inh: inactive; V-ATPase pHluor: inactive; TIM10 inh: inactive; NALP1 inh: inactive; tim10-1 inh: inactive; tim23-1 inh: inactive

How did COc1ccc(NC(=O)CSc2n[nH]c(=O)n2C2CC2)cc1OC do in these assays?
NALP3 yeast inh: inactive; V-ATPase pHluor: inactive; TIM10 inh: inactive; tim10-1 inh: inactive; tim23-1 inh: inactive

What do the screens show for `Cc1nn(C(C)C(=O)N2CCc3ccccc3C2)c(=O)c2cc3occc3n12` (stereo unspecified)?
NALP3 yeast inh: inactive; V-ATPase pHluor: inactive; TIM10 inh: inactive; NALP1 inh: inactive; tim10-1 inh: inactive; tim23-1 inh: inactive

What do the screens show for `CCOC(=O)c1ccc(N2N=C(C)/C(=C/C=C/c3ccco3)C2=O)cc1`?
NALP3 yeast inh: inactive; V-ATPase pHluor: inactive; TIM10 inh: inactive; NALP1 inh: inactive; tim10-1 inh: inactive; tim23-1 inh: inactive

What do the screens show for `Cc1nc2c3cc(F)ccc3n(Cc3ccccc3F)c2s1`?
NALP3 yeast inh: inactive; V-ATPase pHluor: inactive; TIM10 inh: inactive; tim10-1 inh: 41.7; tim23-1 inh: inactive; tim10-1 confirm: inactive

What do the screens show for `CC(=O)Nc1sc(C)c(C)c1CN1CCN(Cc2ccccc2)CC1`?
NALP3 yeast inh: inactive; V-ATPase pHluor: inactive; TIM10 inh: inactive; NALP1 inh: inactive; tim10-1 inh: inactive; tim23-1 inh: inactive

What do the screens show for `COc1ccccc1N1C(=O)CC(Sc2n[nH]c(-c3cccc(C)c3)n2)C1=O` (stereo unspecified)?
NALP3 yeast inh: inactive; V-ATPase pHluor: inactive; TIM10 inh: inactive; NALP1 inh: 73.4; tim10-1 inh: 47.4; tim23-1 inh: inactive; tim10-1 confirm: 35.8

How did CNC(=O)c1c(NC(=O)c2ccco2)sc2c1CCC2 do in these assays?
NALP3 yeast inh: inactive; V-ATPase pHluor: inactive; TIM10 inh: inactive; NALP1 inh: inactive; tim10-1 inh: 41.2; tim23-1 inh: inactive; tim10-1 confirm: inactive
